# Bioassay records from PubChem BioAssay.
# FXIa mix inh: blocks human factor XIa in pooled compound mixtures. P03951. purified FXIa, fluorogenic substrate. inhibition, % at 5 µM. hit rate 0.19% among 62,000. AID 680;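 also: each value is inhibition by a whole ten-compound pool holding the compound; 0% = enzyme with no mixture and 100% = wells lacking enzyme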
# D1 allo mod: allosterically modulates the human D1 dopamine receptor; hit rate 5.9% among 58,000; B-score at 10 µM; HEK293 D1, CRE-luciferase, dopamine EC30 potentiation; actives deviate in either direction; P21728;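 active = luminescence count or its row- and column-corrected plate score outside the 99.7% band of the plate's sample wells, on either side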
# hDAT+cocaine: human DAT dopamine uptake with cocaine, either direction; AID 449768; hit rate 1.3% among 110,000; B-score at 10 µM; LLC-PK1 hDAT cells, [14C]-dopamine uptake with cocaine IC80; actives deviate in either direction;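 active = Z score or B-score, a plate-position-corrected score, falls beyond the plate's 99.7% confidence bounds, in either direction; inactive = both scores lie inside the 99.7% bounds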;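 also: scored against the spread of the other compound wells on the same plate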
# Target sequence (Q01959 whole entry, looked up): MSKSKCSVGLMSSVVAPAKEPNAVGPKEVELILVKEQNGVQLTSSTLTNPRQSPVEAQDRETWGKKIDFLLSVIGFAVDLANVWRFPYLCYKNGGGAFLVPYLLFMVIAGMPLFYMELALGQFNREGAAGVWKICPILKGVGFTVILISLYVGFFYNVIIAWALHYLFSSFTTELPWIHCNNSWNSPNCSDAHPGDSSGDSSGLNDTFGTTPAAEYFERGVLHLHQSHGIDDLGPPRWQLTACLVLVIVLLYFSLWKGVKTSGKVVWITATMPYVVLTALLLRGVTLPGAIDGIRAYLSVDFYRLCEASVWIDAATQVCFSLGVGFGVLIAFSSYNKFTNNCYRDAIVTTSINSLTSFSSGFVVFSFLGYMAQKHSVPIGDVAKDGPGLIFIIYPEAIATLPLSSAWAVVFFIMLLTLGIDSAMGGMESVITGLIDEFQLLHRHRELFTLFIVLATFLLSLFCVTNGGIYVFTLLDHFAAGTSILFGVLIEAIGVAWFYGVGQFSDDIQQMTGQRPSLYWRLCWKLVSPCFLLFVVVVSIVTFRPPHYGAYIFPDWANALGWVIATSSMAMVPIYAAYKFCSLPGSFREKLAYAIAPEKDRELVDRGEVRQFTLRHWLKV
# M1 antag: M1 muscarinic receptor (rat) antagonism; P08482; CHO-M1 cells, Fluo-4 calcium, ACh EC80 antagonist mode; stronger effect = lower value; B-score at 10 µM; hit rate 3.4% among 64,000;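 active = calcium fluorescence response, raw or row-and-column corrected B-score, differing from the plate sample mean either way at a set confidence level, mostly lower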
# M1 agonist: agonists of M1 muscarinic receptor. CHO-M1 cells, Fluo-4 calcium fluorescence, agonist mode; stronger effect = higher value. B-score at 10 µM. hit rate 3% among 64,000;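 active = fluorescence rise, raw or as B-score row- and column-corrected plate score, outside the 99.7% band of its plate's samples, either direction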
# FXIIa inh mix: blocks human factor XIIa in pooled compound mixtures | P00748 | purified FXIIa, fluorogenic substrate | inhibition, % at 5 µM | hit rate 0.2% among 62,000;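 also: 0% = enzyme without compound and 100% = no enzyme blank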
# M1 antag conf: M1 muscarinic receptor (rat) antagonism, confirmed. shares compounds with M1 antag. CHO-M1 cells, Fluo-4 calcium, ACh EC80 antagonism; stronger effect = lower value. calcium response (max-min fluorescence) at 10 µM. hit rate 43% among 1,700;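 active = calcium response below the same-plate mean of wells given acetylcholine alone at its 80%-effect dose, minus 3 SD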;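 also: raw fluorescence intensity difference in arbitrary instrument units and not normalized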
# mGluR4 antag: mGluR4 (human) activity, M1 antagonist secondary assay. shares compounds with M1 antag. CHO-mGluR4 calcium flux, Fluo-4 fluorescence, glutamate EC80; stronger effect = lower value. fluorescence response (max-min) at 10 µM. hit rate 0.9% among 1,700. AID 678;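 active = fluorescence response below the plate's average for near-maximal glutamate wells, less 3 SD of those wells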;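 also: raw unnormalized fluorescence span taken in the window right after glutamate addition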
# * = called active by the depositor; . = no result given. An excerpt weighted towards active compounds, which were near 7.4% of everything screened. Rule as the data show it, unless noted: active = inhibition above about 20% (passing the limit was not always enough); inactive = the rest.
SMILES,FXIa mix inh,D1 allo mod,hDAT+cocaine,M1 antag,M1 agonist,FXIIa inh mix,M1 antag conf,mGluR4 antag
CC(C)C(=O)c1cn(CC(=O)NCc2ccco2)c2ccccc12,.,.,1.7,.,.,.,.,.
CN(C)CCCOC(=O)Cc1ccc(Cl)cc1,5,-0.19,-0.0015,-2.3*,0.046,4,463,198
CC(=O)c1c(C)[nH]c(C(=O)OCC(=O)Nc2ncc(Cl)c(C)c2Cl)c1C,10,1.1,-0.36,-15*,-0.19,-6,567,234
CCOC(=O)CC1C(=O)NCCN1C(=O)Nc1ccccc1 (configuration not stated),2,0.41,0.09,-2.2*,0,2,640,261
CS(=O)(=O)c1ccc2nc(NC(=O)CN3CCN(Cc4ccccc4)CC3)sc2c1,1,-0.87,0.23,-2.5*,-0.79,6,567,232
CSc1ncccc1C(=O)OCC(=O)NC1CCS(=O)(=O)C1 (configuration not stated),-4,.,1.3,0.08,1.3,4,.,.
CS(=O)(=O)N(CC(=O)N1CCC(C(N)=O)CC1)c1ccc(Oc2ccccc2)cc1,3,-0.52,-0.69,-1.6*,0.18,3,550,195
Cc1ccc(-c2nc(CSCC(=O)NCCN3CCN(Cc4ccccc4)CC3)c(C)o2)cc1,.,-1.3,0.96,-5.3*,0.019,.,423*,253
CCOC(=O)Cc1csc(NC(=O)CCc2ccc(S(=O)(=O)N3CCOCC3)cc2)n1,3,-2.8,1.1,-3.1*,0.66,-16,571,216
COCCNC(=O)Cn1cc2c(n1)CCC(C)C2 (configuration not stated),-5,.,-0.33,-0.13,-0.63,12,.,.
Cc1cc(N2CCN(C(c3ccccc3)c3ccccc3)CC2)n2ncnc2n1,11,-1.3,2.5,-0.84,2.2,7,.,.
Cc1cc([N+](=O)[O-])ccc1NC(=S)NC(=O)Cc1ccccc1,.,.,0.16,.,.,.,.,.
O=c1c2c(nc3n1CCCCC3)-c1ccccc1CC21CCCC1,3,-0.19,0.92,-8.2*,-0.89,9,314*,264
O=C(Cn1nc(-c2ccc(Cl)cc2)ccc1=O)NCC1CCCO1 (configuration not stated),0,-0.12,-0.29,-0.8*,0.58,8,575,261
COc1ccc(-c2oc3ncn(CCN4CCOCC4)c(=N)c3c2-c2ccc(OC)cc2)cc1,5,1.7,2,-11*,-0.17,7,261*,264
COc1cccc2cc(C(=O)N3CCN(C45CC6CC(CC(C6)C4)C5)CC3)c(=O)oc12,-3,-0.11,-0.9,-1.8*,0.5,9,412*,201
Cn1c(NC(=O)c2cccs2)cc(=O)n(C)c1=O,2,.,-1.4,-0.11,-0.78,-1,.,.
O=C(NNS(=O)(=O)c1ccccc1)C1CCN(S(=O)(=O)c2ccc(Cl)cc2)CC1,.,.,-0.62,.,.,.,.,.
Cn1ccnc1SCc1ccc([N+](=O)[O-])cc1,.,.,0.72,.,.,.,.,.
N=c1c2c3c(sc2nc2n1CCC2)CCCC3,1,-0.11,-0.038,-1.9*,-0.041,-1,634,255
CC(=O)Nc1c2c(nn1-c1ccc(C)cc1C)CSC2,-1,-1.4,-0.6,-1.9*,-0.31,4,641,259
Cc1c(C(=O)OC(C)CCN(C)C)oc2ccccc12 (configuration not stated),23,-1.3,-0.47,-13*,-0.6,4,18*,261
CCOc1ccccc1NC(=O)N1CCCC(c2nc3c(nnn3Cc3ccc(C)cc3)c(=O)[nH]2)C1 (configuration not stated),6,2.7,-0.57,0.092,-0.39,2,.,.
CCOC(=O)N1CCN(C(=O)CN(c2ccc(Oc3ccccc3)cc2)S(C)(=O)=O)CC1,0,.,0.91,-0.18,-1.9,2,.,.
COC(=O)C(C)Sc1nc2c(cnn2-c2ccc(C)cc2)c(=O)[nH]1 (configuration not stated),-1,1.5,-1.8,0.19,0.45,-18,.,.
SMILES,FXIa mix inh,D1 allo mod,hDAT+cocaine,M1 antag,M1 agonist,FXIIa inh mix,M1 antag conf,mGluR4 antag
COC(=O)C1=C(C)N(CCCC(=O)O)C(=O)NC1c1cccs1 (configuration not stated),.,.,-0.27,.,.,.,.,.
Cc1c(C#N)c2ncn(Cc3ccccn3)c(=O)c2n1-c1ccccc1,.,.,1.4,.,.,.,.,.
CCCSc1nc(N)nc(-c2cccs2)c1C#N,.,.,0.45,.,.,.,.,.
CN(C(=O)c1cc2n(n1)C(C(F)(F)F)CC(c1ccco1)N2)c1ccccc1 (configuration not stated),-12,1.2,1.7,-2.9*,1.1,9,662,230
O=C(CN1CCOCC1)OCCCC1CCCCC1,3,.,1,-3.9*,-0.9,-16,517,194
CCN(CC)c1ccc(-c2nc3cnccc3n2C)cc1,1,-0.8,2.2,-14*,0.14,-18,64*,253
CCn1c(CSCc2ccc(C)cc2)nnc1SCC(=O)NCc1ccccc1,.,.,1.3,.,.,.,.,.
CCOC(=O)c1ccc2[nH]c(C)cc(=O)c2c1,2,0.0036,0.73,-0.61,-0.2,18,.,.
Cc1cc(C(=O)CSc2nnnn2C)c(C)n1-c1ccc2c(c1)OCCO2,-2,0.83,-0.23,-2.8*,-0.89,-28,435*,297
CC(C)(C)N=C1NC(=NC(C)(C)C)c2ccccc21,-13,-5.3*,-0.56,-6.2*,-0.31,-25,417,233
CC(=O)N1CCC2(CC1)C(C#N)=C(N)OC1=C2C(=O)CC(C)(C)C1,.,.,0.22,.,.,.,.,.
COc1ccc(-c2oc3ncnc(NCCN4CCOCC4)c3c2-c2ccc(OC)cc2)cc1,1,0.047,2.5,0.019,0.75,5,.,.
CCc1nc(SCC(=O)N2CCC(Cc3ccccc3)CC2)c2c(=O)n(C)c(=O)n(C)c2n1,.,.,0.16,.,.,.,.,.
COC(=O)c1[nH]c(C)c(/C(O)=C2\C(=O)C(=O)N(CCN(C)C)C2c2ccccc2OC)c1C (configuration not stated),0,-0.061,1.9,-0.092,0.17,5,.,.
COc1ccc(CNC(=O)C(c2ccncc2)N(C(=O)Cc2cccs2)c2ccc(C)cc2)cc1 (configuration not stated),.,.,0.27,.,.,.,.,.
O=C(Nc1cccc(O)c1)c1cnn2cccnc12,.,.,-0.86,.,.,.,.,.
O=C(CCCc1nc(-c2ccc(Cl)cc2)no1)Nc1cccnc1,3,-1.3,-0.55,-2.7*,1.4,1,528*,214
Nn1c(-c2ccccn2)nnc1-c1ccccn1,1,-0.23,0.55,-3.1*,0.62,0,683,231
